{
  "source": "PubChem BioAssay (NCATS)",
  "note": "Records with an inconclusive call do not appear. Activity calls are given as the source filed them. Calls follow the shape of the dose curve; as a rule, active = well fitted cell-killing curve with a large enough effect; inconclusive = small, poorly fitted or top-dose-only effect, or effect the other way; inactive = no such curve, though single readings can be large or run the other way. Potency is read from the fitted curve at half-maximal effect.",
  "data": [
    {"test": "Quantitative High-Throughput drug screen in 47 multiple myeloma cell lines against the NCATS MIPE library collection: OCIMY7_PLB cell viability assay (AID 1918987); also: nearly all actives have a fitted effect of over 65% in size", "details": "OCI-MY7 myeloma viability, CellTiter-Glo ATP, 48 h; series mostly up to 45.8 µM; viability (% of DMSO): at the top concentration", "excerpt": "PI: Beverly A. Mock Ph.D.\nLaboratory of Cancer Biology and Genetics,\nCenter for Cancer Research, National Cancer Institute,\nNational Institute of Health, Bethesda, Maryland\nDrug resistance and disease progression are common in multiple myeloma (MM) patients, underscoring the need for new therapeutic combinations. […] We hypothesized that effective combinations would reduce MYC expression and enhance p16 activity. […] These preclinical data identify potentially useful drug combinations for evaluation in drug-resistant MM and reveal potential mechanisms of combined drug sensitivity.\nDescribed herein is the primary MIPE qHTS used to cherrypick compounds. Validated compounds were then further tested for potential synergistic activiy.\n[1] Peat TJ, Gaikwad SM, Dubois W, Gyabaah-Kessie N, Zhang S, Gorjifard S, Phyo Z, Andres M, Hughitt VK, Simpson RM, Miller MA, Girvin AT, Taylor A, Williams D, D'Antonio N, Zhang Y, Rajagopalan A, Flietner E, Wilson K, Zhang X, Shinn P, Klumpp-Thomas C, McKnight C, Itkin Z, Chen L, Kazandijian D, Zhang J, Michalowski AM, Simmons JK, Keats J, Thomas CJ, Mock BA. Drug combinations identified by high-throughput screening promote cell cycle transition and upregulate Smad pathways in myeloma. Cancer Lett. 2023 Aug 1;568:216284. doi: 10.1016/j.canlet.2023.216284. Epub 2023 Jun 24. PMID: 37356470; PMCID: PMC10408729.\nSEQUENCE No. (e.g., 1, 2, 3, etc.); […] (e.g., Cells, Incubation, Reagent, etc.); VALUE and DESCRIPTION.\n1; Cells; 5 uL; white, solid bottom 1536-well Greiner assay plate.\n2; Compounds; 23 nL; Kalypsis pin tool (Wako USA) equipped with a 1536-well pin head to transfer to the assay plates.\n3; Incubation; 48 hours; 37C incubation.\n4; Reagent;5uL; CellTiter Glo (Promega).\n5; Detector; 425V; Luminescence; Viewlux PerkinElmer.\nNOTES (numbers refer to Sequence numbers above)\n1. The cell-based screening methods employed in this study were like those previously published. Briefly, the corresponding myeloma cell lines were screened in 1,536-well plates with 500 cells, 5-uL per well for inhibition of cell viability (assessed by measuring ATP levels with CellTiterGlo).\n2. NCATS MIPE 4.0 library of approved and investigational drugs were added using the Kalypsis pin tool. Wells treated with DMSO only for 100% viability and media only for 0% viability were used as controls.\n3. The assay plates were covered and incubated for 48 hours in a 37C, 5% CO2 incubator with controlled humidity.\n4. After 48 hours, CellTilter-GloTM luminescent substrate mix (Promega) reagent was added to the assay plate and plates we incubated for 5 min at room temperature.\n5. Signal was measured as median relative luminescence units on a ViewLux (PerkinElmer) multiplate reader.\n[1] Heske CM, Davis MI, Baumgart JT, Wilson K, Gormally MV, Chen L, Zhang X, Ceribelli M, Duveau DY, Guha R, Ferrer M, Arnaldez FI, Ji J, Tran HL, Zhang Y, Mendoza A, Helman LJ, Thomas CJ. Matrix Screen Identifies Synergistic Combination of PARP Inhibitors and Nicotinamide Phosphoribosyltransferase (NAMPT) Inhibitors in Ewing Sarcoma. Clin Cancer Res. 2017 Dec 1;23(23):7301-7311. doi: 10.1158/1078-0432.CCR-17-1121. Epub 2017 Sep 12. PMID: 28899971; PMCID: PMC6636827.", "values": [
      {"smiles": "COc1nc(C)nc(Cl)c1NC1=NCCN1", "Potency": "18.7 µM (active)"},
      {"smiles": "Cn1ccc2cc3c(cc21)CCN3C(=O)Nc1cccnc1", "Potency": "20.9 µM (active)"},
      {"smiles": "CCC1(C)CC(=O)NC1=O", "note": "(stereo not given)", "viability (% of DMSO)": "230% (inactive)"},
      {"smiles": "Clc1ccc2nsnc2c1NC1=NCCN1", "viability (% of DMSO)": "208% (inactive)"},
      {"smiles": "CC(C)Cc1ccc(C(C)C(=O)O)cc1", "note": "(stereo not given)", "viability (% of DMSO)": "140% [at 23.2 µM] (inactive)"},
      {"smiles": "NC(=O)NO", "Potency": "0.132 µM (active)"},
      {"smiles": "COc1cc2nc(N3CCN(C(=O)C4COc5ccccc5O4)CC3)nc(N)c2cc1OC", "note": "(stereo not given)", "Potency": "18.7 µM (active)"},
      {"smiles": "CC12CC3CC(C)(C1)CC(N)(C3)C2", "Potency": "23.5 µM (active)"},
      {"smiles": "CC(C)(Oc1ccc(C2CC2(Cl)Cl)cc1)C(=O)O", "note": "(stereo not given)", "viability (% of DMSO)": "289% [at 92.2 µM] (inactive)"},
      {"smiles": "Cn1cnc2c1c(=O)[nH]c(=O)n2C", "Potency": "5.9 µM (active)"},
      {"smiles": "C[C@H]1c2cccc(O)c2C(O)=C2C(=O)[C@]3(O)C(O)=C(C(N)=O)C(=O)[C@@H](N(C)C)[C@@H]3[C@@H](O)[C@@H]21", "Potency": "11.8 µM (active)"},
      {"smiles": "Fc1ccc([C@@H]2CCNC[C@H]2COc2ccc3c(c2)OCO3)cc1", "viability (% of DMSO)": "135% (inactive)"},
      {"smiles": "CC1COc2c(N3CCN(C)CC3)c(F)cc3c(=O)c(C(=O)O)cn1c23", "note": "(stereo not given)", "viability (% of DMSO)": "230% (inactive)"},
      {"smiles": "COc1cc2nc(N3CCN(C(=O)c4ccco4)CC3)nc(N)c2cc1OC", "Potency": "10.5 µM (active)"},
      {"smiles": "CS(=O)(=O)CCNCc1ccc(-c2ccc3ncnc(Nc4ccc(OCc5cccc(F)c5)c(Cl)c4)c3c2)o1", "Potency": "0.0833 µM (active)"},
      {"smiles": "CN(C)C(=O)C(CCN1CCC(O)(c2ccc(Cl)cc2)CC1)(c1ccccc1)c1ccccc1", "Potency": "20.9 µM (active)"},
      {"smiles": "CC#C[C@]1(O)CC[C@H]2[C@@H]3CCC4=CC(=O)CCC4=C3[C@@H](c3ccc(N(C)C)cc3)C[C@@]21C", "Potency": "1.18 µM (active)"},
      {"smiles": "CN1CCN(C2=Nc3cc(Cl)ccc3Nc3ccccc32)CC1", "viability (% of DMSO)": "163% (inactive)"},
      {"smiles": "COc1ccc2c(c1)c(CC(=O)O)c(C)n2C(=O)c1ccc(Cl)cc1", "Potency": "13.2 µM (active)"},
      {"smiles": "CCC1(c2ccccc2)C(=O)NCNC1=O", "Potency": "3.32 µM (active)"},
      {"smiles": "CC[C@@]1(O)C(=O)OCc2c1cc1n(c2=O)Cc2cc3c(CN(C)C)c(O)ccc3nc2-1", "Potency": "0.148 µM (active)"},
      {"smiles": "CCN1CCCC1CNC(=O)c1cc(S(=O)(=O)CC)c(N)cc1OC", "note": "(stereo not given)", "viability (% of DMSO)": "253% (inactive)"},
      {"smiles": "Clc1ccc(C(c2ccccc2Cl)C(Cl)Cl)cc1", "note": "(stereo not given)", "Potency": "18.7 µM (active)"},
      {"smiles": "CC(CCc1ccc(O)cc1)NCCc1ccc(O)c(O)c1", "note": "(stereo not given)", "Potency": "16.6 µM (active)"},
      {"smiles": "CN1C2CCC1CC(OC(=O)C(CO)c1ccccc1)C2", "note": "(stereo not given)", "viability (% of DMSO)": "181% (inactive)"},
      {"smiles": "CCCCc1oc2ccccc2c1C(=O)c1cc(I)c(OCCN(CC)CC)c(I)c1", "Potency": "18.7 µM (active)"},
      {"smiles": "CN(CCOc1ccc(NS(C)(=O)=O)cc1)CCc1ccc(NS(C)(=O)=O)cc1", "viability (% of DMSO)": "151% (inactive)"},
      {"smiles": "CN(C)CCCN1c2ccccc2CCc2ccc(Cl)cc21", "Potency": "0.187 µM (active)"},
      {"smiles": "Clc1ccccc1C(c1ccccc1)(c1ccccc1)n1ccnc1", "Potency": "18.7 µM (active)"},
      {"smiles": "Nc1c2c(nc3ccccc13)CCCC2", "viability (% of DMSO)": "192% (inactive)"},
      {"smiles": "CC(C)C(=O)Nc1ccc([N+](=O)[O-])c(C(F)(F)F)c1", "Potency": "2.96 µM (active)"},
      {"smiles": "CN(C)CCC=C1c2ccccc2C=Cc2ccccc21", "Potency": "14.8 µM (active)"},
      {"smiles": "CN(C)C(=N)N=C(N)N", "viability (% of DMSO)": "160% (inactive)"},
      {"smiles": "NC12CC3CC(CC(C3)C1)C2", "viability (% of DMSO)": "158% (inactive)"},
      {"smiles": "CC(C(=O)O)c1cccc(C(=O)c2ccccc2)c1", "note": "(stereo not given)", "viability (% of DMSO)": "144% (inactive)"},
      {"smiles": "CN1CCN2c3ccccc3Cc3ccccc3C2C1", "note": "(stereo not given)", "Potency": "18.7 µM (active)"},
      {"smiles": "Nc1nc2c(ncn2COC(CO)CO)c(=O)[nH]1", "Potency": "2.64 µM (active)"},
      {"smiles": "Cc1cc(C(C)(C)C)cc(C)c1CC1=NCCN1", "viability (% of DMSO)": "156% (inactive)"},
      {"smiles": "CN1CCC(=C2c3ccccc3C=Cc3ccccc32)CC1", "Potency": "5.9 µM (active)"},
      {"smiles": "Nc1ccn([C@H]2CC[C@@H](CO)O2)c(=O)n1", "Potency": "13.2 µM (active)"}
    ]}
  ]
}
